In publication PMC12864922, “TDP-43 directly inhibits mRNA accumulation in neurites through modulation of mRNA stability”:
Whole data set: some 9,900 sequences, median “r (bound/input frequency ratio)” near 0.7, cut for the highest 2% near 6.5. Only a selection was taken, and the highest values are over-represented in it overall.

B1: ENSMUSG00000043670.158|Diras1 (ssRNA)
RNA: GGGAGUUCUACAGUCCGACGAUCGCUUCGAUAUCCGCAUGCUACUGCUGAGAUAGAGACCUUGGCACAGUGGCACCUCGACAGCCACCCCGACUGGGGGUUUGGGGUGCUGAGGGUGGGGUGCCCAGCUGAGAGUCUAUCAGCAAAGUCCCUGUGUGCGGUGAUAGGACUAGUGGCUGCUGCCCUAGGGCUCUGACAGAAUCUGAGCCUCUUUGCUGGUCAUGUGUACUCUGGAGACUGUCCCCCAUGUCUGCCCUGAGUUACGGAGCCCCUGUGGUAUCUGCGAGACUGUCCAGGAGACUUGCUCUUGCGGUCGCACUAGUGUGGAAUUCUCGGGUGUCAAGG
B2: ENSMUSG00000022095.20|Fam160b2|21:25;227:231 (ssRNA)
RNA: GGGAGUUCUACAGUCCGACGAUCGCUUCGAUAUCCGCAUGCUAGGUGGGGGAAGAUUCCUGCCACACAACUUCUGCCCACGGGCAGUCUCCUGCCUGGCCAUGCUGCCACUCUGUCCUCCAUGCCGGGGACUUCAGCUGCAGGACACCUCACCUGUUGACCCCACGAGCUGAGGUUUCAAGGAGGUGCUGGCUCCUAAGGCAGUGGUAUUCUUGGAGCCUUUUAGAGGAGCUAGAGGAUGGCCAGUGAGCGCCUAGAUGCUGCCCUGCAACACAUGCGUGACUAUCUCUGCUAUAUUGUGACCCUCUUGCGGUCGCACUAGUGUGGAAUUCUCGGGUGUCAAGG
B3: ENSMUSG00000035202.138|Lars2 (ssRNA)
RNA: GGGAGUUCUACAGUCCGACGAUCGCUUCGAUAUCCGCAUGCUAAUAAAGGAUUUUAAAUUUUUUUACAAGUGAGAACCUAGCAUGUCAAGGUCCUAGGUUCCAUCUCCAACACGAAAAAAGCAAGGCAACUCUACCAAAGAAACUAAUUACAUACUUGUAUUCCCAAUAUGUGAGAAGCUGAGGAAGGAGGAUCAUGAGUUUAAAGCCAUCCUUGGUUACAUGAGACUCUUGUCUCAAAGAACUACCAGGGAUCCUAAUGGACAACAAAGGUUGAAAACCAUUGAAUUAAUAAAUGUUGUGAACUCUUGCGGUCGCACUAGUGUGGAAUUCUCGGGUGUCAAGG
B4: ENSMUSG00000061578.722|Ksr2 (ssRNA)
RNA: GGGAGUUCUACAGUCCGACGAUCGCUUCGAUAUCCGCAUGCUAUCUCUGAAUGUACGUGGGGGACUCCAACAGAUGUUGGGAGAAGACUCAAUAUGAGCAUACGGGGUCAUUGUUCAAUCCUGUAUCAAGACCUUGGAGUUGUCUAAGGCUGUGGGUUUUAAAUACCUGCUGCAGGCCUCCCAUCUCUGGCUCUUUGUUUCCACUCUGGCCCAAGUUUGAGUCUCCAUAUGGGCCCUUCCUGUCCUCAUGCCCUGCCUGUCUUCAUUCCACCCAUCCACCCUCCUAAGGAUUGGUCUUGUUCCCUCUUGCGGUCGCACUAGUGUGGAAUUCUCGGGUGUCAAGG
B5: ENSMUSG00000058297.267|Spock2 (ssRNA)
RNA: GGGAGUUCUACAGUCCGACGAUCGCUUCGAUAUCCGCAUGCUAUGAUAUAUUUGAUGAAGAAUUCCUUACCUGGGCCUCUGAUACCCUUUGGUACGCGUACGUGUGUGUGGCGCGUAUACGUGUGUGUGUGUGUGUGUGUGUGUGUGUGUGUGUGUGUGUGUGAGAGAGAGAGAGAGAGAGAGAGAGAGAGAGAGAGAGAAAGAGAGAGAGAAUGAGAGAGAAUGAGAGAGAGAAUACCCGAGGGCCACCCUGAUGCCCAGGAAGAGUGAGGGCAGCCCCCUGUGUGGUGGAAGAGGCUGGGCCUCUUGCGGUCGCACUAGUGUGGAAUUCUCGGGUGUCAAGG
B6: ENSMUSG00000058297.266|Spock2 (ssRNA)
RNA: GGGAGUUCUACAGUCCGACGAUCGCUUCGAUAUCCGCAUGCUAUUUCCUUGAUAUAUUUGAUGAAGAAUUCCUUACCUGGGCCUCUGAUACCCUUUGGUACGCGUACGUGUGUGUGGCGCGUAUACGUGUGUGUGUGUGUGUGUGUGUGUGUGUGUGUGUGUGUGUGUGAGAGAGAGAGAGAGAGAGAGAGAGAGAGAGAGAGAGAAAGAGAGAGAGAAUGAGAGAGAAUGAGAGAGAGAAUACCCGAGGGCCACCCUGAUGCCCAGGAAGAGUGAGGGCAGCCCCCUGUGUGGUGGAAGAGGCUCUUGCGGUCGCACUAGUGUGGAAUUCUCGGGUGUCAAGG
B7: ENSMUSG00000058297.268|Spock2 (ssRNA)
RNA: GGGAGUUCUACAGUCCGACGAUCGCUUCGAUAUCCGCAUGCUAAUUUGAUGAAGAAUUCCUUACCUGGGCCUCUGAUACCCUUUGGUACGCGUACGUGUGUGUGGCGCGUAUACGUGUGUGUGUGUGUGUGUGUGUGUGUGUGUGUGUGUGUGUGUGAGAGAGAGAGAGAGAGAGAGAGAGAGAGAGAGAGAGAAAGAGAGAGAGAAUGAGAGAGAAUGAGAGAGAGAAUACCCGAGGGCCACCCUGAUGCCCAGGAAGAGUGAGGGCAGCCCCCUGUGUGGUGGAAGAGGCUGGGCAGCUAGCUCUUGCGGUCGCACUAGUGUGGAAUUCUCGGGUGUCAAGG
B8: ENSMUSG00000058297.271|Spock2 (ssRNA)
RNA: GGGAGUUCUACAGUCCGACGAUCGCUUCGAUAUCCGCAUGCUAUACCUGGGCCUCUGAUACCCUUUGGUACGCGUACGUGUGUGUGGCGCGUAUACGUGUGUGUGUGUGUGUGUGUGUGUGUGUGUGUGUGUGUGUGUGAGAGAGAGAGAGAGAGAGAGAGAGAGAGAGAGAGAGAAAGAGAGAGAGAAUGAGAGAGAAUGAGAGAGAGAAUACCCGAGGGCCACCCUGAUGCCCAGGAAGAGUGAGGGCAGCCCCCUGUGUGGUGGAAGAGGCUGGGCAGCUAGCUACUGGGGACCUUGUGCCUCUUGCGGUCGCACUAGUGUGGAAUUCUCGGGUGUCAAGG
B9: ENSMUSG00000031028.129|Tub (ssRNA)
RNA: GGGAGUUCUACAGUCCGACGAUCGCUUCGAUAUCCGCAUGCUACCAAAUAUCUGAGUGGAUGGGGAUGAUAGGAGUCAUCCAGUAGACUCCCUACAUCAGGGCUCUCAGCAGCCCCAGCACAACACCUAUGACACACACACAGGAUCUAGGUCACCAUUCAAGUAAUGGUAUGCUUCAGGAAGAAUGUCCUCUCUGGGAAGACUCAGCUCCCAUUAUUGCCAGCAUGCCAUGAUCAGUGAGGGCUGUGUGCCAUGCUUAGGGGGAUGGCGCAGGGUGAGGGGAGCAGAGGAUAUUUUAGGGCCCUCUUGCGGUCGCACUAGUGUGGAAUUCUCGGGUGUCAAGG

biological target: TDP-43 (Homo sapiens, UniProt Q13148 1-414); experiment: RNA Bind-n-Seq with designed 260-mer pool; 25 mM Tris-HCl, 150 mM KCl, 3 mM MgCl2, BSA (printed 500 mg/mL), 20 units/mL SUPERase IN; pH not stated; 500 nM RNA pool, 1 h, 4 C; TDP-43 5, 50, 500 nM; high values mean tight binding; settings: protein: recombinant; tags: SBP (GST cleaved off with PreScission; pGEX-GST-SBP)
Sequence (Q13148 whole entry): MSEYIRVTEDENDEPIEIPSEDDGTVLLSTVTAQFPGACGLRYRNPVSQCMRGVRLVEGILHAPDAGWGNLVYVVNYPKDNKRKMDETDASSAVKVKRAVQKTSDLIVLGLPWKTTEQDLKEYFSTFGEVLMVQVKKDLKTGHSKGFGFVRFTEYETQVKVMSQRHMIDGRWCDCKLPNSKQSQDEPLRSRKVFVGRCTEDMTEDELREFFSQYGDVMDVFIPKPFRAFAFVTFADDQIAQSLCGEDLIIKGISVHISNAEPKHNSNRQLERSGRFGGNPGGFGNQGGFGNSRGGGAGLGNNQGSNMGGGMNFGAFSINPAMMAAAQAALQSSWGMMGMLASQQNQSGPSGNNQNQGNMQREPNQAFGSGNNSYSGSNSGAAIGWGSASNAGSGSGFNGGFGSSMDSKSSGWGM
Outline: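 The incubation lasted 1 h at 4 °C and used 500 nM of an in vitro-transcribed 260-nt 3′ UTR oligo pool with recombinant SBP-tagged TDP-43 at 5, 50 or 500 nM immobilized on streptavidin beads. It took place in 25 mM Tris-HCl, 150 mM KCl, 3 mM MgCl2, BSA and SUPERase IN. Bound RNA was washed, eluted with biotin, converted to cDNA, PCR-amplified and sequenced to give R, each oligo's normalized abundance in the bound sample divided by that in input. Two independent protein batches provided the duplicates.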

Going from B1 to B2, the binding signal falls from 0.372 R (bound/input frequency ratio) to 0.271 R (bound/input frequency ratio).

Compared with B3, B4 is higher in binding signal: 0.101 R (bound/input frequency ratio) for the first, 1.64 R (bound/input frequency ratio) for the second.

Going from B5 to B6, the binding signal falls from 8.95 R (bound/input frequency ratio) to 5.83 R (bound/input frequency ratio).

First: B7
Second: B8
The binding signal of the first is lower: 2.37 R (bound/input frequency ratio) for the first, 8.28 R (bound/input frequency ratio) for the second.

In the case of B9, the binding signal is reported as 0.521 R (bound/input frequency ratio).
